The test system of test [1] is Wnt5a (protein binding on small-molecule microarray). Nature of the test: small molecules binding Wnt5a protein – biophysical, small-molecule microarray, 635/667 nm fluorescence, primary screen (AID 1142).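 Further: fluorescence read at 667 nm with signal to noise per printed feature.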 Conditions: 635 nm fluorescence, higher = more signal.
The nature of test [2]: ATP-based viability of Huh7 replicon cells – cell-based, CellTiter-Glo luminescence, basal, 48 h, cytotoxicity control for HCV replication inhibitor project, primary screen (AID 1143).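 Further: Huh7 hepatoma cells carrying a hepatitis C replication reporter with no stimulus; test concentration not given here.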 The note with it: higher = more signal, called active from +8 up or from −8 down. Background: In antiviral work, replicon cells carry a viral genome segment that copies itself.
The nature of test [3]: basal CRE-LacZ reporter activity in PC12 – cell-based, unstimulated, primary screen (AID 1145). The note with it: no forskolin, luminescence, 4.5 h, higher = more signal, called active from +8 up or from −8 down.
The nature of test [4]: forskolin-driven CRE-LacZ activity in PC12 – cell-based, CRE-LacZ reporter, forskolin-stimulated, primary screen (AID 1146).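 Further: PC12 cells with 6xCRE LacZ reporter stimulated by forskolin 10 µM; beta-galactosidase reporter signal reflecting CREB driven transcription.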 Conditions: luminescence, 4.5 h, higher = more signal, called active from +8 up or from −8 down.
Test [5] concerns the target Streptavidin (Streptomyces avidinii) (UniProt P22629). Nature of the test: compounds binding control protein streptavidin – biophysical, small-molecule microarray, 635/667 nm fluorescence, artefact control for SMM compound annotation, primary screen (AID 1147).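 Further: signal reflects streptavidin binding to arrayed compounds as a control protein.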 The note with it: higher = more signal.
Test [6] in a line: probe aInhba binding on compound microarray – biochemical, small-molecule microarray, 635/667 nm fluorescence, primary screen (AID 1148).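 Further: score merges 667nm spot fluorescence with signal-to-noise for antibody binding to printed compounds.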 The note with it: higher = more signal.
In test [7] the target is Torsin-1A (Homo sapiens) (UniProt O14656). The test is described as follows: TOR1A wild-type binding on microarray – cell lysate, small-molecule microarray, lysate, 635/667 nm, primary screen (AID 1149). The note with it: COS7 hTOR1A-WT lysate, 635 nm fluorescence, higher = more signal.
Test [8] has the same target. Nature of the test: torsin A mutant lysate binding on microarrays – cell lysate, small-molecule microarray, COS7 lysate, 635/667 nm fluorescence, primary screen (AID 1150).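 Further: score pools 667 nm emission and signal to noise measuring lysate protein binding.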 Conditions: COS7 hTOR1A mutant lysate, 635 nm fluorescence, higher = more signal.
The subject of test [9] is Sonic hedgehog protein (Shh). The test is described as follows: Sonic hedgehog microarray binding compounds – biochemical, small-molecule microarray, 635/667 nm fluorescence, primary screen (AID 1151).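 Further: Shh protein binding to compounds spotted on small-molecule microarray slides; score combines spot fluorescence intensity with signal-to-noise across triplicate slides.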 The note with it: 635 nm fluorescence, higher = more signal.
Test [10] can be described thus: optical density shifts of acrAB sulA E. coli – strain DRC41, OD650, 48 h, E. coli filamentation inducer project, primary screen (AID 1152).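 Further: E. coli MC1000 strain DRC41 lacking acrAB efflux pump and sulA.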 The note with it: higher = more signal, called active from +8 up or from −8 down.
A short description of test [11]: probe aLefty1 binding on compound microarray – biochemical, small-molecule microarray, 635/667 nm fluorescence, primary screen (AID 1153).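 Further: score merges spot fluorescence with signal-to-noise ratio from the scanned slide images.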 The note with it: higher = more signal.
Test [12] can be described thus: plasmodial surface anion channel blockers, osmotic lysis – cell-based, P. falciparum Indochina, OD700, 1 h, primary screen (AID 1154). The note with it: P. falciparum Indochina infected RBC osmotic lysis, higher = more signal, called active from +8 up or from −8 down.
Test [13] is described as follows: plasmodial surface anion channel blockers, osmotic lysis – cell-based, P. falciparum Indochina, OD700, 2 h, primary screen (AID 1155).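 Further: lysis reports solute entry through the parasite surface anion channel PSAC.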 Conditions: P. falciparum Indochina infected erythrocytes, higher = more signal, called active from +8 up or from −8 down.
The nature of test [14]: changes in parasitized red cell lysis, either direction – P. falciparum Indochina, OD700, 3 h, PSAC antagonist project, primary screen (AID 1156). The note with it: P. falciparum-infected erythrocytes, osmotic lysis, higher = more signal, called active from +8 up or from −8 down.
The nature of test [15]: plasmodial surface anion channel blockers, osmotic lysis – cell-based, P. falciparum Indochina, OD700, 18 h, primary screen (AID 1157). The note with it: P. falciparum Indochina infected erythrocytes, osmotic lysis OD700, 18 h; higher = more signal, called active from +8 up or from −8 down.
The nature of test [16]: S6 kinase pathway phospho-S6 level changes – cell-based, A549, cytoblot, luminescence, serum-stimulated, primary screen (AID 1158).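 Further: serum-stimulated A549 lung adenocarcinoma cells; signal is phosphorylated S6 detected by cytoblot immunostaining with HRP secondary.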 The note with it: 5 h, higher = more signal.
Test [17] concerns the target NADPH oxidase 2 (Homo sapiens) (UniProt P04839). The test is described as follows: compounds shifting NOX2 Amplex Red fluorescence – cell-based, HEK293-NOX2, PMA-stimulated, NOX inhibitor project, primary screen (AID 1159). Further: test concentration not given here. Conditions: 45 min, higher = more signal, called active from +8 up or from −8 down.
For test [18], the target named is NADPH oxidase 4 (Homo sapiens) (UniProt Q9NPH5). The test is described as follows: compounds shifting NOX4 Amplex Red fluorescence – cell-based, HEK293-NOX4, tetracycline-induced, NOX inhibitor project, primary screen (AID 1160). Conditions: HEK293-NOX4, Amplex Red H2O2 fluorescence, 45 min; higher = more signal, called active from +8 up or from −8 down.
Test [19] concerns the target NADPH oxidase 5 (Homo sapiens) (UniProt Q96PH1). The test is described as follows: compounds shifting NOX5 Amplex Red fluorescence – cell-based, HEK293-NOX5, NOX inhibitor project, primary screen (AID 1161). The note with it: HEK293-NOX5, ionomycin, 45 min, higher = more signal.
Test [20] is described as follows: compound effects on lung adenocarcinoma cell viability – A549, calcein-AM fluorescence, 48 h, basal, profiling panel (AID 1162). Further: test concentration not given here. The note with it: higher = more signal.

Calls of active or inactive are those of the source.

This is an account of results in PubChem BioAssay.

Sequence of NADPH oxidase 5 (Homo sapiens) (Q96PH1 whole entry, looked up): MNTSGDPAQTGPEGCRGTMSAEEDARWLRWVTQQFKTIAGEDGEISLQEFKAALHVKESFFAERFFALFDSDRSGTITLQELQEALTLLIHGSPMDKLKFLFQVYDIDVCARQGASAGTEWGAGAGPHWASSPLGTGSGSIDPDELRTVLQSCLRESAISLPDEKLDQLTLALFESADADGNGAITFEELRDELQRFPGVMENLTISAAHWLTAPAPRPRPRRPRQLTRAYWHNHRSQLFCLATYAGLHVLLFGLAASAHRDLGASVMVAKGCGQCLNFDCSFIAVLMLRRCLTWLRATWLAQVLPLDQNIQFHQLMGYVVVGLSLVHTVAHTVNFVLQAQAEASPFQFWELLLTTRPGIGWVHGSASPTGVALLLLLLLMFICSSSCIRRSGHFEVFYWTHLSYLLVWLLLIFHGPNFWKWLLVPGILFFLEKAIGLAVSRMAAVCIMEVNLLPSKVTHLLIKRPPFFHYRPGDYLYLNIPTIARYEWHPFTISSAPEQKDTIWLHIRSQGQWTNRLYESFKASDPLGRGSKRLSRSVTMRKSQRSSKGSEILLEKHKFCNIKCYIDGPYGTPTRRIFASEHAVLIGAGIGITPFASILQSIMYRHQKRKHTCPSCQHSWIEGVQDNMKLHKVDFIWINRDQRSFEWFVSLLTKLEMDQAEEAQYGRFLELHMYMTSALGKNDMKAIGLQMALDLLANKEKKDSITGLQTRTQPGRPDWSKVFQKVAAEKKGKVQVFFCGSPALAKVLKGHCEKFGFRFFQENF
Sequence of Streptavidin (Streptomyces avidinii) (P22629 whole entry, looked up): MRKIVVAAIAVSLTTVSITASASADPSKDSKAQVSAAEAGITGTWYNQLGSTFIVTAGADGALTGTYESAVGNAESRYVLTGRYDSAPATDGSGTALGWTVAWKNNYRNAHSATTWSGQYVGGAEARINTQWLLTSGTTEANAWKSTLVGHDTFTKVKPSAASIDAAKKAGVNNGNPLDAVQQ
Sequence of NADPH oxidase 4 (Homo sapiens) (Q9NPH5 whole entry, looked up): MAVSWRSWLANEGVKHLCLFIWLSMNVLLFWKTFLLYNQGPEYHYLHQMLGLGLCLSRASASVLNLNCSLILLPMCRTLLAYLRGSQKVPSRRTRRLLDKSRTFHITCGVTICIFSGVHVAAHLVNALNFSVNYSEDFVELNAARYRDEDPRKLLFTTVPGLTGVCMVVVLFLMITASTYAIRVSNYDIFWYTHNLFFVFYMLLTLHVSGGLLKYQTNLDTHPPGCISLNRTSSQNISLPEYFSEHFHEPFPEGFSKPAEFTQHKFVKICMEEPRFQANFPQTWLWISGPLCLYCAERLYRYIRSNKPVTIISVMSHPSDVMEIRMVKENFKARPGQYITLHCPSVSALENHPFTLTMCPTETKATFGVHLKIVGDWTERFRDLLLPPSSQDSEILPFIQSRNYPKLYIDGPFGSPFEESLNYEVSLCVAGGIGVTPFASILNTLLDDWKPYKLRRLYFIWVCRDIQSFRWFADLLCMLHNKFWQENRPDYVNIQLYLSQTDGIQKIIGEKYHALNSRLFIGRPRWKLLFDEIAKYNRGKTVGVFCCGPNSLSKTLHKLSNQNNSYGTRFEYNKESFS
Sequence of Torsin-1A (Homo sapiens) (O14656 whole entry, looked up): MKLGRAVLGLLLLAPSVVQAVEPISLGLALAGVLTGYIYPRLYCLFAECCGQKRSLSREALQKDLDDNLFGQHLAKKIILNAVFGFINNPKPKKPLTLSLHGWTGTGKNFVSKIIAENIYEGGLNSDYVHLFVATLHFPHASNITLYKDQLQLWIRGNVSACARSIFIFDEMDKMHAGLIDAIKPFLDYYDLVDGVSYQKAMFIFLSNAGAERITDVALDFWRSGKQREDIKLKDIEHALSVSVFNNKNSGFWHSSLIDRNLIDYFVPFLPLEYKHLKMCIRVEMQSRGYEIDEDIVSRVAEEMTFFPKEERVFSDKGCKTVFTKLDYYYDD
Sequence of NADPH oxidase 2 (Homo sapiens) (P04839 whole entry, looked up): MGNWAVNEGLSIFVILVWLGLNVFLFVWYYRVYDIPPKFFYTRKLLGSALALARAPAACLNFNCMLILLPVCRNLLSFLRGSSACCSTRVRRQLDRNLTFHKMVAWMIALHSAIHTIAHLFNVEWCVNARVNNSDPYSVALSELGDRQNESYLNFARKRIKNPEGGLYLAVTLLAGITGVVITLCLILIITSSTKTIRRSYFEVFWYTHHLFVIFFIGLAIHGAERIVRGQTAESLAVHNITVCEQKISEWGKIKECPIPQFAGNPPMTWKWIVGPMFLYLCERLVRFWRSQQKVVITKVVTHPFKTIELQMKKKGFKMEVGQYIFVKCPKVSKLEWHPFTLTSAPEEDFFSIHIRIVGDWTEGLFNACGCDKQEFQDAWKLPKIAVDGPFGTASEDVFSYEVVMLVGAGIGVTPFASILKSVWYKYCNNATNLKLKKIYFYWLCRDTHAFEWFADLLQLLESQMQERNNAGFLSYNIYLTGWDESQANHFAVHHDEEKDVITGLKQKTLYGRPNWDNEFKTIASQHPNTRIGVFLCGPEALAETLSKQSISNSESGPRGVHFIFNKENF

For `C=CCNC(=O)[C@H]1[C@@H]2C(=O)O[C@@H](c3ccccc3)[C@@H](c3ccccc3)N2[C@@H](c2ccccc2OCCO)[C@]12C(=O)N(C(=O)OCCOC)c1ccc(C#CCCO)cc12`, the composite z-score in test [1] came to 0.641; in test [5], 0.876; in [6] it was 0.561; with Torsin-1A (Homo sapiens) [7] it was 1.02; in the test with Torsin-1A (Homo sapiens) [8] it was 0.546; in [9], 0.861. The same molecule gave a composite z-score in test [11] of 1.12. The z-score in [2] was -3.68 (inactive); in test [3], 0.472 (inactive); in test [4], 3.22 (inactive); in [10], 1.4 (inactive); in test [12], 2.84 (inactive); in [13], 1.32 (inactive). The z-score in [14] is -0.383 (inactive); in test [15] it was 0.875 (inactive); in [16] it was 0.0195; in [17], 1.74 (inactive); in [18] it was 1.42 (inactive); in test [19], 1.01. For the same molecule, in test [20], the z-score was 0.822.
On to `CC(C)(C)OC(=O)CC[C@@]12N=C(c3ccc(OCCCO)cc3)O[C@@H]1c1ccccc1CN(Cc1ccccc1)C2=O`, for which the composite z-score is 0.822 in test [1]; 0.197 in [5]; 0.0756 in test [6]; 0.161 with Torsin-1A (Homo sapiens) [7]; -0.0105 with Torsin-1A (Homo sapiens) [8]; 1.04 in test [9]. Also, the composite z-score in test [11] was determined as 0.33. Also, the z-score in test [2] was -4.74 (inactive); in test [3], 0.344 (inactive); in test [4], -2.32 (inactive); in test [10] it was 0.71 (inactive); in test [12], 28 (active); in test [13] it was 25.8 (active). In addition, the z-score is 2.02 (inactive) in [14]; 2.14 (inactive) in [15]; 0.302 in [16]; 0.622 (inactive) in test [17]; -0.441 (inactive) in test [18]; -1.44 in [19]. Besides, the z-score in test [20] was -0.633.
Regarding `COCCOC(=O)N1C(=O)[C@@]2(c3cc(C#CC4(O)CCCCCC4)ccc31)[C@H](c1ccc(O)cc1)N1[C@H](c3ccccc3)[C@H](c3ccccc3)OC(=O)[C@H]1[C@@H]2C(N)=O`, the composite z-score in test [1] came out at 0.496; in [5], 0.629; in [6] it was 0.101; with Torsin-1A (Homo sapiens) [7] it was 0.0241; in the test with Torsin-1A (Homo sapiens) [8], 0.497; in test [9] it was 1.22. This molecule also showed a composite z-score in test [11] of 0.181. Also, the z-score in test [2] is -2.03 (inactive); in test [3] it was -0.168 (inactive); in test [4] it was -0.304 (inactive); in [10], 1.91 (inactive); in test [12] it was 1.14 (inactive); in [13], -1.24 (inactive). The z-score is -1.54 (inactive) in test [14]; -2.13 (inactive) in test [15]; 0.736 in test [16]; 1.97 (inactive) in test [17]; 0.751 (inactive) in [18]; 1.29 in test [19]. Further, the z-score in test [20] was 0.0692.
For `O=C1N(CCS(=O)(=O)c2ccccc2)Cc2ccccc2[C@@H]2OC(c3ccc(OCCCO)cc3)=N[C@]12Cc1ccccc1`, the composite z-score was 1.14 in test [1]; 1.66 in test [5]; 0.243 in [6]; 0.612 with Torsin-1A (Homo sapiens) [7]; 0.29 with Torsin-1A (Homo sapiens) [8]; 1.96 in test [9]. Also, the composite z-score in test [11] is 0.327. The z-score is -3.69 (inactive) in test [2]; 0.927 (inactive) in test [3]; -1.09 (inactive) in [4]; 0.218 (inactive) in [10]; 27.7 (active) in test [12]; 18.5 (active) in test [13]. Moreover, the z-score in test [14] was 3.32 (inactive); in test [15] it was 2.53 (inactive); in [16] it was 0.503; in [17], -3.23 (inactive); in [18], -0.195 (inactive); in [19], 1.01. Moreover, the z-score in test [20] was -1.08.
